# Bioassay records deposited in PubChem BioAssay by Johns Hopkins Ion Channel Center.
# Compounds with a hit are over-represented: about 1.6% of the library has one in this group of screens.
# KCNQ2 inh – blocks the rat KCNQ2 potassium channel. CHO-K1 KCNQ2, FluxOR thallium flux, 20 min; stronger effect = lower value. O88943. 1.1% of 310,000 active. B-score at 10 µM;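 active = fluorescence ratio B-score at most minus 3 library SDs, with starting brightness B-score within 2 library SDs, cut at about -5.5 in these data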
# Target sequence (O88943 whole entry, looked up): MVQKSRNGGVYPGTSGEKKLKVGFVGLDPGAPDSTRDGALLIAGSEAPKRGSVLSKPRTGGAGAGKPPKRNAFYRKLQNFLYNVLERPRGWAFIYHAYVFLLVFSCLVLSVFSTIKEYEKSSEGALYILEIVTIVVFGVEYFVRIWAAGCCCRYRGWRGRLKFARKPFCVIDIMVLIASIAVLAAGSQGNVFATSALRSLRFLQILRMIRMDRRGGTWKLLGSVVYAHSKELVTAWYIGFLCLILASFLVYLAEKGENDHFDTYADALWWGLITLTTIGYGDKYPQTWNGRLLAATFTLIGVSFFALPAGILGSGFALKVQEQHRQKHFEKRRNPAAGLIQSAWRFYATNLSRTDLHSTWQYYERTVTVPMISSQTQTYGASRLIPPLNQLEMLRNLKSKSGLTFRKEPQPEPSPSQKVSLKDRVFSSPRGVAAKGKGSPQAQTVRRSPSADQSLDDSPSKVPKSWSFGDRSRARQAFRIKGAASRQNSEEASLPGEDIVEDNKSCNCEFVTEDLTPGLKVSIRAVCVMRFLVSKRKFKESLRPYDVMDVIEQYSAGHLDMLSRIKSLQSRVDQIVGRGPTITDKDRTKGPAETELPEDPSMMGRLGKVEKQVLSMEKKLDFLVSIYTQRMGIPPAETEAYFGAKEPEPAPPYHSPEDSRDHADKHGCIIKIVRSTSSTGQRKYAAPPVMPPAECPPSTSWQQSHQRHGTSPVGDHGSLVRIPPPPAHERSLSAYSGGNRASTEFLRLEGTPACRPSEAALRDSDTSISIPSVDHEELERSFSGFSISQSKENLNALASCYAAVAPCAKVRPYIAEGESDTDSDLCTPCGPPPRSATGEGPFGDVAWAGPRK
# KCNQ2 pot – KCNQ2 (rat) channel potentiation | B-score at 10 µM | 0.54% of 310,000 active | AID 2239 | O88943 | CHO-K1 KCNQ2, FluxOR thallium flux fluorescence; stronger effect = higher value;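 active = fluorescence ratio B-score at least 3 SD of library B-scores, with initial fluorescence B-score within 3 of them, cut at about 5.3 in these data; same plate scores as AID 2156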;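 also: B-score of peak minus minimum over baseline fluorescence ratio after K+ and Tl+ stimulus; positive B-score means potentiation of KCNQ2 with more thallium influx and brighter signal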
# Kir21 conf inh – confirmation of mouse Kir2.1 potassium channel inhibitors. 41% of 2,300 active. Tl flux remaining, % of negative control (stronger effect = lower value), % at 10 µM. shares compounds with KCNQ2 pot. Kir2.1-expressing cells, FluxOR thallium flux fluorescence; stronger effect = lower value;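 active = Primary-screen hit whose thallium flux fell at least 3 control SD below untreated wells in both duplicates, with normal baseline fluorescence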;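 also: 0% = blank wells without stimulus and 100% = stimulated no-compound controls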
# HEK293 Tl flux – alters thallium flux in parental HEK293 cells, Kir2.1 counter-screen; shares compounds with KCNQ2 pot; FluxOR thallium flux fluorescence; 0% = unstimulated blank wells; FluxOR signal as % of negative control (100 = no effect), % at 10 µM; 19% of 2,300 active;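 active = dye signal at least 3 control SD above or below untreated wells in both duplicates, raw fluorescence within 3, either direction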;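 also: percent is based on the flux ratio of peak minus minimum fluorescence over baseline F0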
# CHO-K1 ctr – alters thallium flux in parental CHO-K1 cells, KCNQ2 counter-screen; shares compounds with KCNQ2 pot; FluxOR thallium flux fluorescence; zero = vehicle mean+3SD, 100% = vehicle-minus-blank window; activity increase over 3SD of controls, % at 10 µM; 43% of 1,200 active; AID 2282;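 active = signal rise of at least 3 SD above the untreated control mean, in both duplicate wells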;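 also: counter screen of KCNQ2 potentiator hits so any rise reflects channel-independent effects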
# KCNQ1 pot spec – selectivity of KCNQ2 potentiators: effect on human KCNQ1. 28% of 1,200 active. shares compounds with KCNQ2 pot. activation over 3SD threshold, % at 10 µM. CHO KCNQ1 stable, FluxOR thallium flux fluorescence; beyond 3SD, as % of vehicle-control signal;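 active = fluorescence ratio rise of at least 3 SD of vehicle wells above their mean, in both replicate wells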;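 also: 0% = vehicle mean plus 3 SD and 100% = vehicle minus unstimulated blank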
# KCNQ2 pot confirm – confirmation of rat KCNQ2 potassium channel potentiators | shares compounds with KCNQ2 pot | CHO-KCNQ2 cells, FluxOR thallium flux fluorescence | potentiation, less the hit threshold, % at 10 µM | 68% of 1,200 active | AID 2287;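 active = fluorescence ratio rising 3 SD or more over the vehicle control mean in both replicates, plus primary screen hit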;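 also: peak minus minimum thallium fluorescence divided by baseline after K/Tl stimulus; 0% = vehicle mean plus 3 SD and 100% = vehicle minus unstimulated blank difference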
# Kir21 spec – selectivity of KCNQ2 potentiators: effect on mouse Kir2.1 | shares compounds with KCNQ2 pot | HEK293 Kir2.1, FluxOR thallium flux fluorescence | activity over 3SD threshold, % at 10 µM | 2% of 1,200 active | AID 2345;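 active = fluorescence ratio rise of at least 3 SD above the vehicle-control mean, seen in both replicates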;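 also: 0% = vehicle mean plus 3 SD and 100% = vehicle minus no-stimulus blank window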
# KCNQ2 W236L pot – rat KCNQ2 W236L mutant potentiation by KCNQ2 potentiators; shares compounds with KCNQ2 pot; CHO KCNQ2-W236L, automated patch clamp current; current increase over 3SD of negative controls (%), stronger effect = higher value, % at 25 µM; 10% of 940 active; AID 2558;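 active = current increase at least 3 SD of the untreated controls above them in both duplicate recordings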
# Numbers without * were called inactive; i = inactive; . = no result given.
SMILES,KCNQ2 inh,KCNQ2 pot,others
CC(=O)N(C)c1ccc(NC(=O)CCN2C(=O)c3ccccc3C2=O)cc1,i,.,
CC1CCC2(CC1)C(Nc1cccc(Cl)c1)=NC(=S)N2CC#N (stereo not given),i,.,
COc1ccc(CN2CCCN(S(=O)(=O)c3ccc(Br)cc3)CC2)cc1,i,.,Kir21 conf inh=56%*;HEK293 Tl flux=i
C=CCc1cccc(Cl)c1OCCCNC1CCCC1,i,1.2,
COc1ccc2oc(C(=O)OCC(=O)c3ccc4c(c3)OCCO4)c(C)c2c1,i,.,
Cc1ccccc1-n1nc2c(c1NC(=O)c1ccco1)CS(=O)(=O)C2,i,0.64,
Cc1cccc(OCC(=O)NC2CCCC2)c1,i,0.59,
C=CCn1c(=O)c(CCC(=O)Nc2ccc(N3CCOCC3)cc2)nc2cc(C(F)(F)F)ccc21,i,0.32,
N#C/C(=C\c1cccc(O)c1)C(=O)N1CCCCC1,i,.,
O=C(NCc1cccnc1)/C(=C\c1ccc(-c2ccc(Br)cc2)o1)S(=O)(=O)c1ccccc1,i,.,
O=[N+]([O-])c1ccc(NC(=S)NCc2ccncc2)cc1,i,1.6,
Cc1noc(C)c1CSc1nc2[nH]ncc2c(=O)n1-c1ccccc1,i,.,
Cc1cc(C)c(Cn2c3ccccc3c3cnn(CC(=O)NCc4ccccn4)c(=O)c32)c(C)c1,i,14*,Kir21 conf inh=i;HEK293 Tl flux=i;CHO-K1 ctr=-40;KCNQ1 pot spec=-14;KCNQ2 pot confirm=8.7*;Kir21 spec=-12;KCNQ2 W236L pot=i
CN(C)N1C(N)=C(C#N)C(c2cccc([N+](=O)[O-])c2)C2=C1CC(C)(C)CC2=O (stereo not given),i,2,
C/C(=N\NC(=O)c1cc(C)nc2ccccc12)c1cccc(Cl)c1,i,.,
Cc1ccc(S(=O)(=O)N2CCN(C(=O)COC(=O)c3cnc(C)cn3)CC2)c(C)c1,i,0.98,
COc1ccc(C(CCNCc2ccc(OC(C)C)cc2)c2ccccc2OC)cc1 (stereo not given),-6.5*,-6.5,Kir21 conf inh=29%*;HEK293 Tl flux=i
CCC1=NN(C(=O)c2ccccc2O)C(O)(c2ccccc2)C1 (stereo not given),i,11*,Kir21 conf inh=i;HEK293 Tl flux=148%*;CHO-K1 ctr=-13;KCNQ1 pot spec=-10;KCNQ2 pot confirm=14*;Kir21 spec=-37;KCNQ2 W236L pot=i
C=CCN1/C(=C2/SC(=S)N(C)C2=O)Sc2ccccc21,i,0.19,
N/C(=N\c1nc2ccccc2o1)NC(=O)c1ccccc1Br,i,.,
O=S(=O)(NCCc1ccccn1)c1ccc(F)c(F)c1,i,6.1*,Kir21 conf inh=i;HEK293 Tl flux=i;CHO-K1 ctr=3.1*;KCNQ1 pot spec=-14;KCNQ2 pot confirm=-7;Kir21 spec=-36;KCNQ2 W236L pot=i
COc1ccc(Br)cc1S(=O)(=O)N1CC(C)OC(C)C1 (stereo not given),i,2.9,Kir21 conf inh=56%*;HEK293 Tl flux=i
Cc1cc(C)n(-c2ccc(C(=O)Nc3ccc(C)c(S(=O)(=O)N4CCOCC4)c3)cc2)n1,i,0.23,
COc1ccc(C)cc1NC(=O)C(OC(=O)Cn1cnc2c1c(=O)n(C)c(=O)n2C)c1ccccc1 (stereo not given),i,0.65,
CCN(CC)C(=O)C1CCN(C(=O)c2oc3ccc(C)cc3c2C)CC1,i,.,
SMILES,KCNQ2 inh,KCNQ2 pot,others
N=c1c(S(=O)(=O)c2ccc(Br)cc2)cc2c(=O)n3ccccc3nc2n1C1CCCCC1,i,.,
O=C(CN1C(=O)c2cccnc2Oc2ccc(Cl)cc21)NCCC1=CCCCC1,i,0.4,
COC(=O)c1sc(NC(=O)c2ccc(Cn3cc(Cl)cn3)o2)c(C#N)c1C,i,0.21,
Cc1[nH]n(-c2ccccc2)c(=O)c1C(=O)c1ccccc1,i,.,
COc1ccccc1C(CCN(Cc1cccs1)C(C)=O)c1ccco1 (stereo not given),i,.,
CC(C)c1ccc(N(CC(=O)NCc2ccco2)C(=O)CCC(=O)Nc2nccs2)cc1,i,.,
CCc1ccc(OCCCC(=O)NCc2ccco2)cc1,i,0.58,
CC(C(=O)NCC1CCCCC1)N(C)Cc1ccc(Br)cc1 (stereo not given),i,.,
COc1cccc(-c2nc(N3CCN(C)CC3)c3ccccc3n2)c1O,i,.,
Cc1ccc(CNC(=O)c2ccc(Cn3nc(C)c(Cl)c3C)o2)cc1,i,.,Kir21 conf inh=48%*;HEK293 Tl flux=i
C=CCn1c(NCc2ccccc2OC)nc2ccccc21,i,.,
Cc1ccccc1CC1(CO)CCCN(C(=O)c2cc(Cl)ccc2F)C1 (stereo not given),i,0.43,
CC(C)c1ccccc1NC(=O)C1CC(=O)N(C2CCCC2)C1 (stereo not given),i,1.2,
COc1ccc(OC)c2sc(N(CCCN(C)C)C(=O)CCS(=O)(=O)c3ccccc3)nc12,i,9.9*,CHO-K1 ctr=0;KCNQ1 pot spec=68*;KCNQ2 pot confirm=-4;Kir21 spec=-56
N#Cc1ccccc1S(=O)(=O)N1CCN(C(=O)CN2C(=O)NC3(CCCC3)C2=O)CC1,i,.,
O=C(c1cc(COc2ccc3c(c2)CCCC3)on1)N1CCCC1,i,1.1,Kir21 conf inh=i;HEK293 Tl flux=i
Cc1ccc2c(C)c(C(=O)N3CCN(c4cnccn4)CC3)oc2c1C,i,.,
Cc1ccc(NC(=O)c2sc(Cl)nc2-c2ccccc2)cc1,i,.,
Fc1ccc2nc(Nc3nc4c(F)cc(F)cc4s3)sc2c1,i,4.9,
Cc1ccc(S(=O)(=O)c2c(C)nn(C(C)(C)C)c2OC(=O)C(C)C)cc1,i,.,
C=CCNC(=O)/C(C#N)=C/c1ccc(OS(=O)(=O)c2ccc(C)cc2)c(OC)c1,i,.,
CCOC(=O)c1c(-c2ccc(C)o2)csc1NC(=S)NC(=O)N(C)C,i,15*,Kir21 conf inh=i;HEK293 Tl flux=314%*;CHO-K1 ctr=-10;KCNQ1 pot spec=-18;KCNQ2 pot confirm=34*;Kir21 spec=-8;KCNQ2 W236L pot=59%*
CCn1c(=O)c(C(=O)Nc2ccccc2S(N)(=O)=O)c(O)c2ccccc21,i,8*,Kir21 conf inh=i;HEK293 Tl flux=i;CHO-K1 ctr=53*;KCNQ1 pot spec=-11;KCNQ2 pot confirm=11*;Kir21 spec=-41;KCNQ2 W236L pot=i
CCSc1nnc(NC(=O)CC(C)C)s1,i,0.43,Kir21 conf inh=i;HEK293 Tl flux=i
Cc1[nH]c(-c2ccccn2)nc(=S)c1Cl,i,11*,Kir21 conf inh=i;HEK293 Tl flux=298%*;CHO-K1 ctr=-9;KCNQ1 pot spec=-7;KCNQ2 pot confirm=42*;Kir21 spec=-18;KCNQ2 W236L pot=i
Cc1cc(C)c(Cn2c3ccccc3c3cnn(CC(=O)NCCN4CCOCC4)c(=O)c32)c(C)c1,i,1.6,
CCCc1cc(=O)[nH]c(Nc2ccc(Cl)cc2)n1,i,.,
